Results: PubChem BioAssay (Tox21)
Unmarked numbers belong to inactive results. Results filed as inconclusive are left out. Where a call stands in place of a potency, no number is given. Activity calls are given as the source filed them. Unless noted, calls come from the whole dose curve.

Tests used:
[1] = Nuclear factor erythroid 2-related factor 2/antioxidant responsive element (Nrf2/ARE) small molecule agonists: qHTS cell viability counter screen in human keratinocytes (AID 1919968; active = well fitted curve in the direction sought with a large enough effect in the repeat runs; an effect the other way counts as inactive or inconclusive; note: nearly all actives have a fitted effect of over 55% in size; note: potency is the fitted concentration of half-maximal effect)
In short: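 Viability counter-screen: KeratinoSens reporter cells, DMSO-delivered compounds, 23 h at 37 C, CellTiter-Fluor fluorescence.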

[2] = Nuclear factor erythroid 2-related factor 2/antioxidant responsive element (Nrf2/ARE) small molecule agonists: luciferase reporter gene qHTS assay in human keratinocytes (AID 1919969); note: nearly all actives have a fitted effect of over 35% in size; note: potency is the fitted concentration of half-maximal effect
[3] = target: Gonadotropin-releasing hormone receptor (Homo sapiens) (UniProt P30968); assay: Human gonadotropin-releasing hormone receptor (GnRHR) small molecule agonists, calcium flux assay in GnRHR-HEK293 cells (AID 1920063); note: nearly all actives have a fitted effect of over 35% in size
In short: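 Tox21-format agonist screen using human GnRHR-expressing HEK293 cells and a fluorescent calcium dye; kinetic 3-min fluorescence reading after compound addition, 15-point concentration series run in triplicate.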

[4] = target: KiSS-1 receptor (Homo sapiens) (UniProt Q969F8); assay: Human kisspeptin (KISS1R) small molecule agonists, calcium flux assay in KISS1R-HEK293 cells (AID 1920064; active = well fitted curve in the direction sought with a large enough effect in the repeat runs; an effect the other way counts as inactive or inconclusive)
In short: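 Intracellular calcium mobilization in KISS1R-HEK293 cells was recorded by fluorescence (Ex/Em 480/540) for 3 min following compound addition to cells pre-loaded 1 h with calcium dye.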

[5] = p53 small molecule agonists, cell-based qHTS assay with human liver microsomes (AID 1963577);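 note: p53 response element beta-lactamase reporter cells with liver microsomes plus NADPH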
In short: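 HLM-supplemented p53RE-bla reporter assay: 16 h compound exposure at 37 C, microsomes and NADPH each 0.5 mg/mL final, read by fluorescence intensity.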

[6] = p53 small molecule agonists, cell-based qHTS assay with rat liver microsomes (AID 1963578)
In short: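 Quantitative HTS of the Tox21 10K library: p53RE-bla cells, rat liver microsomes plus NADPH at 0.5 mg/mL final each, 16 h at 37 C, beta-lactamase fluorescence detection.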

[7] = p53 small molecule agonists, cell-based qHTS assay with human liver microsomes: qHTS cell viability counter screen (AID 1963579); note: nearly all actives have a fitted effect of over 45% in size
In short: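 Viability of p53RE-bla cells is measured as CellTiter-Glo luminescence following a 16 h, 37 C incubation with compound, liver microsomes from human donors and NADPH.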

[8] = p53 small molecule agonists, cell-based qHTS assay with rat liver microsomes: qHTS cell viability counter screen (AID 1963580); note: nearly all actives have a fitted effect of over 45% in size
In short: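 Viability is assessed in parallel with the p53 reporter read: HCT-116 p53RE-bla cells receive compounds plus rat microsomes and NADPH (0.5 mg/mL final apiece), incubate 16 h at 37 C, and then CellTiter-Glo luminescence is recorded.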

[9] = p53 small molecule agonists, cell-based qHTS assay (AID 1963582; active = well fitted activation curve with a large enough effect in the signal ratio in the repeat runs, not every such curve was filed as active; the % refers to the signal ratio)
In short: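 Agonist activity was scored from beta-lactamase FRET fluorescence in p53RE-bla cells treated 16 h at 37 C with compounds in DMSO, substrate incubation being 2 h at room temperature.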

[10] = target: 5-hydroxytryptamine receptor 2A (Homo sapiens) (UniProt P28223); assay: 5-hydroxytryptamine receptor 2A (HTR2A) small molecule antagonists, cell-based qHTS assay (AID 1963586); note: nearly all actives have a fitted effect of over 45% in size
In short: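 Antagonist-mode intracellular calcium assay: DOI (4 nM) added after 5 min compound pre-incubation at room temperature to dye-loaded HTR2A-CHO cells. Fluorescence followed for 3 min, sampled every second.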

[11] = target: 5-hydroxytryptamine receptor 2A (Homo sapiens) (UniProt P28223); assay: 5-hydroxytryptamine receptor 2A (HTR2A) small molecule agonists, cell-based qHTS assay (AID 1963587); note: nearly all actives have a fitted effect of over 30% in size
In short: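 CHO cells stably expressing human HTR2A, plated 18 h, loaded with calcium dye 1 h at 37 C. Agonist mode: compounds added and intracellular calcium fluorescence recorded kinetically for 2 min at 1 sec intervals.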

[12] = target: Muscarinic acetylcholine receptor M1 (Homo sapiens) (UniProt P11229); assay: Cholinergic receptor muscarinic 1 (CHRM1) small molecule antagonists, cell-based qHTS assay (AID 1963588); note: nearly all actives have a fitted effect of over 40% in size
In short: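 CHRM1-CHO calcium-flux assay, antagonist mode. Cells were seeded 18 h, dye-loaded 1 h at 37 C and given compound for 5 min at RT, then acetylcholine was added at 50nM. FDSS fluorescence was read 3 min; 15 concentrations, three runs.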

[13] = target: Muscarinic acetylcholine receptor M1 (Homo sapiens) (UniProt P11229); assay: Cholinergic receptor muscarinic 1 (CHRM1) small molecule agonists, cell-based qHTS assay (AID 1963589); note: nearly all actives have a fitted effect of over 35% in size
In short: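 Stable CHRM1-CHO cells (human receptor) were incubated 18 h, dye-loaded for 1 h at 37 C and exposed to test compounds for agonist activity, with calcium-dependent fluorescence followed kinetically.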

[14] = cAMP Responsive Elements (CRE) small molecule agonists, cell-based qHTS assay (AID 1963590)
In short: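 FRET-based beta-lactamase readout (LiveBLAzer B/G, 2 h RT) quantified CRE activation in HEK 293T CRE-bla cells after 3 h treatment with DMSO-dissolved compounds.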

[15] = cAMP Responsive Elements (CRE) small molecule antagonists, cell-based qHTS assay (AID 1963591; active = well fitted inhibition curve with a large enough effect in the signal ratio in the repeat runs, not every such curve was filed as active; the % refers to the signal ratio)
In short: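 qHTS in CRE-bla HEK 293T cells: compound in DMSO, then 0.25 uM NKH477 (final), 3 h at 37 °C/5% CO2; beta-lactamase FRET read-out after 2 h substrate incubation.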

[16] = target: Beta-2 adrenergic receptor (Homo sapiens) (UniProt P07550); assay: Adrenergic beta2 receptor (ADRB2) small molecule antagonists, cell-based qHTS assay (AID 1963592); note: series mostly up to about 92 µM; nearly all actives have a fitted effect of over 50% in size
In short: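 Cells (CHO, stable ADRB2 overexpression) incubated 18-20hr at 37C; compounds added from DMSO; agonist mix (1nM isoproterenol, 100uM IBMX, 25uM Ro-20-1724) added; 0.5hr RT; d2-cAMP and anti-cAMP-cryptate added; 1hr RT; 665/615 nm read.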

[17] = target: D(2) dopamine receptor (Homo sapiens) (UniProt P14416); assay: Dopamine D2 receptor (DRD2) small molecule agonists, cell-based qHTS assay (AID 1963594); note: nearly all actives have a fitted effect of over 35% in size
In short: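 HEK293 cells stably expressing human DRD2, pre-treated with PDE inhibitor Ro20-1724 (0.1 mM final) and compound 10 min at room temperature, then stimulated with NKH477 (200nM […]) for 30 min. cAMP read by HTRF (665/620 nm).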

[18] = target: D(2) dopamine receptor (Homo sapiens) (UniProt P14416); assay: Dopamine D2 receptor (DRD2) small molecule antagonists, cell-based qHTS assay (AID 1963595; active = well fitted inhibition curve with a large enough effect in the signal ratio in the repeat runs, with a control signal flat; the % refers to the signal ratio)
In short: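 Human DRD2 antagonist qHTS measuring cAMP by HTRF. The cells are exposed to compound for 10 min, then to NKH477 (200 nM) and quinpirole (12 nM) for 30 min at RT, with Ro20-1724 (0.1 mM) present throughout.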

[19] = p53 small molecule agonists, cell-based qHTS assay: qHTS cell viability counter screen (AID 1963581); note: nearly all actives have a fitted effect of over 45% in size
In short: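 Compounds are pinned onto HCT-116 p53RE-bla cells and left 16 h at 37 C. Following the reporter FRET read, ATP is quantified by CellTiter-Glo luminescence after 30 min at room temperature.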

[20] = target: Beta-2 adrenergic receptor (Homo sapiens) (UniProt P07550); assay: Adrenergic beta2 receptor (ADRB2) small molecule agonists, cell-based qHTS assay (AID 1963593);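 note: CHO cells stably overexpressing human ADRB2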
In short: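 CHO cells stably over-expressing ADRB2 were plated overnight at 37C, then dosed with compounds plus a stimulation mix containing 100uM IBMX and 25uM Ro-20-1724 for 0.5hr at room temperature. cAMP was measured by HTRF competition, 1hr.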

Sequence of D(2) dopamine receptor (Homo sapiens) (P14416 whole entry, looked up): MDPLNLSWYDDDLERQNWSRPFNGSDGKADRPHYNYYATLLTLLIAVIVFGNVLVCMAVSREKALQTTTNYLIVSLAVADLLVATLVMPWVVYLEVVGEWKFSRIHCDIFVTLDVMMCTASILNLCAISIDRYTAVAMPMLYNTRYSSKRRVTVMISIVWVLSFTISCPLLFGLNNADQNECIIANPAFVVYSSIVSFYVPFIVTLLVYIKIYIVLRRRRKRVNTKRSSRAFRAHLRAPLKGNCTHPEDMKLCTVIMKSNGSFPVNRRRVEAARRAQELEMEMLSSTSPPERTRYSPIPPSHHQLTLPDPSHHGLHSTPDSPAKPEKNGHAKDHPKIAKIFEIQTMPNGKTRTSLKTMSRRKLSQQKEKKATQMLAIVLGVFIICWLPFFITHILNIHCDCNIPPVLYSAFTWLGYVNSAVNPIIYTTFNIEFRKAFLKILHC
Sequence of Beta-2 adrenergic receptor (Homo sapiens) (P07550 whole entry, looked up): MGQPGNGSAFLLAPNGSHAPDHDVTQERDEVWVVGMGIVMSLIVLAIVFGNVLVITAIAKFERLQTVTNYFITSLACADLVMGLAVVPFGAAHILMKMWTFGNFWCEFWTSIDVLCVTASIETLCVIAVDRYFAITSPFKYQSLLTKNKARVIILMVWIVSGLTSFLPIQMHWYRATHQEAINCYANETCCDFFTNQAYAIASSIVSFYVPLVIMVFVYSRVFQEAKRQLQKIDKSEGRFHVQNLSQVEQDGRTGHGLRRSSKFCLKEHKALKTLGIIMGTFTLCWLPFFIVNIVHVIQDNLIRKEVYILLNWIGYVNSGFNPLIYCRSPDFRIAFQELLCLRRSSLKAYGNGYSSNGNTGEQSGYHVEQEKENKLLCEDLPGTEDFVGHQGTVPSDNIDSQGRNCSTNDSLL
Sequence of 5-hydroxytryptamine receptor 2A (Homo sapiens) (P28223 whole entry, looked up): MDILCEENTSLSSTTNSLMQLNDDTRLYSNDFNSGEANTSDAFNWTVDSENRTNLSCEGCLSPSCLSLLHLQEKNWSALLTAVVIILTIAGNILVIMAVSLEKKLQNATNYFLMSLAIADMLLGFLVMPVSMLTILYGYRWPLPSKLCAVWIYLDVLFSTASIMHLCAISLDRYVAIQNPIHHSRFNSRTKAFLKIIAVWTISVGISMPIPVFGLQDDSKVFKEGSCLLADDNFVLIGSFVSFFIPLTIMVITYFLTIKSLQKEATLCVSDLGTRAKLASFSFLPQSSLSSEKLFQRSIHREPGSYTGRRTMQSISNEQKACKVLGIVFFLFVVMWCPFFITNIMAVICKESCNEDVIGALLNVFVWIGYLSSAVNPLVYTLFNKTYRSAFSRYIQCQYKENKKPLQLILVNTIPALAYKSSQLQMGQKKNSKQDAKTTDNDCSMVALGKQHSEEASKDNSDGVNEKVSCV
Sequence of Muscarinic acetylcholine receptor M1 (Homo sapiens) (P11229 whole entry, looked up): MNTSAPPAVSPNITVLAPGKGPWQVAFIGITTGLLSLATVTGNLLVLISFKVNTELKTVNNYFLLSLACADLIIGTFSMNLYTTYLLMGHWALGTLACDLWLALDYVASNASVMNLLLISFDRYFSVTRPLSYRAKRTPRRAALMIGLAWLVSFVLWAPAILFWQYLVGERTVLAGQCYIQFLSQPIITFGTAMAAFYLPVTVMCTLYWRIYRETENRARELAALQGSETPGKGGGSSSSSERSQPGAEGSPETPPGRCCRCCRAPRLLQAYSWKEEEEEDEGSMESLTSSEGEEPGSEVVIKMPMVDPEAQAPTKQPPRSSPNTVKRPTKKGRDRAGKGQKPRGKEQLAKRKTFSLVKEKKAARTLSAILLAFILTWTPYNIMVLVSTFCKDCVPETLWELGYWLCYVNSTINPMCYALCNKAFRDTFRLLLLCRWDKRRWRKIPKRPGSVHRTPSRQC
Sequence of Gonadotropin-releasing hormone receptor (Homo sapiens) (P30968 whole entry, looked up): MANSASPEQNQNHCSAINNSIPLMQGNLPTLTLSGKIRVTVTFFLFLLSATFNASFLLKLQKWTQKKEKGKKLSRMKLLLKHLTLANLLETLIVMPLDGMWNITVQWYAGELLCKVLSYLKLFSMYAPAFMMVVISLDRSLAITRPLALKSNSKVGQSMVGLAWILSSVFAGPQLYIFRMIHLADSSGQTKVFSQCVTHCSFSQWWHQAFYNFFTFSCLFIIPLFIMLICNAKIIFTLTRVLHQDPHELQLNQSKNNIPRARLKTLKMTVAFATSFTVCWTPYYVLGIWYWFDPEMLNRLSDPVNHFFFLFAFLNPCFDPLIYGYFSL
Sequence of KiSS-1 receptor (Homo sapiens) (Q969F8 whole entry, looked up): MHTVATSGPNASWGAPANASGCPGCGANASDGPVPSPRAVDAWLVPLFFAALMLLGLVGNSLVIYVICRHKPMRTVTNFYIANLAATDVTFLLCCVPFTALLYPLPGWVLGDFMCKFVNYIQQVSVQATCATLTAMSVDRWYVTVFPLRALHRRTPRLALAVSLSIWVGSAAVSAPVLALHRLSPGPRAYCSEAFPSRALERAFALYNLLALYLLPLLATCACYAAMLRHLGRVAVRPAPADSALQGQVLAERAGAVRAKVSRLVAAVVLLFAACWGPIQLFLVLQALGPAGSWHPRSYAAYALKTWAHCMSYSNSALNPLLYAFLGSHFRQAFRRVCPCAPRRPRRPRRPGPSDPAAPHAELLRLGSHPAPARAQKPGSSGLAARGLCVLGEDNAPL

CCCCCCCCCCCBr
Potency [1]: inactive | Potency [2]: inactive | Potency [3]: inactive | outcome [4]: inactive | Potency [5]: inactive | Potency [6]: inactive | Potency [7]: inactive | Potency [8]: inactive | Potency [9]: inactive | Potency [10]: inactive | Potency [11]: inactive | Potency [12]: inactive | Potency [13]: inactive | Potency [14]: inactive | Potency [15]: inactive | Potency [16]: inactive | Potency [17]: inactive | Potency [18]: inactive

C1=CCC(c2ccccc2)CC1 (centres undefined)
Potency [1]: inactive | Potency [2]: inactive | Potency [3]: inactive | outcome [4]: inactive | Potency [5]: inactive | Potency [6]: inactive | Potency [7]: inactive | Potency [8]: inactive | Potency [9]: inactive | Potency [10]: inactive | Potency [11]: inactive | Potency [13]: inactive | Potency [14]: inactive | Potency [15]: inactive | Potency [16]: inactive | Potency [17]: inactive | Potency [18]: inactive

Clc1nc(C(Cl)(Cl)Cl)c(Cl)c(Cl)c1Cl
Potency [1]: 48.6 µM (active) | Potency [2]: 21.7 µM (active) | Potency [3]: inactive | outcome [4]: inactive | Potency [5]: inactive | Potency [6]: inactive | Potency [7]: inactive | Potency [8]: inactive | Potency [19]: inactive | Potency [10]: inactive | Potency [13]: inactive | Potency [17]: inactive | Potency [18]: inactive

CCC(C(=O)OCCN1CCOC(c2ccccc2)C1C)c1ccccc1 (centres undefined)
Potency [1]: inactive | Potency [2]: inactive | Potency [3]: inactive | outcome [4]: inactive | Potency [5]: inactive | Potency [6]: inactive | Potency [7]: inactive | Potency [8]: inactive | Potency [19]: inactive | Potency [13]: inactive | Potency [14]: inactive | Potency [15]: inactive | Potency [16]: inactive | Potency [20]: inactive | Potency [17]: inactive | Potency [18]: inactive

CCO[Si](CC)(OCC)OCC
Potency [1]: inactive | Potency [2]: inactive | Potency [3]: inactive | outcome [4]: inactive | Potency [5]: inactive | Potency [6]: inactive | Potency [7]: inactive | Potency [8]: inactive | Potency [9]: inactive | Potency [10]: inactive | Potency [11]: inactive | Potency [12]: inactive | Potency [13]: inactive | Potency [14]: inactive | Potency [15]: inactive | Potency [16]: inactive | Potency [20]: inactive | Potency [17]: inactive | Potency [18]: inactive

N[C@H]1CN(c2c(F)cc3c(=O)c(C(=O)O)cn(C4C[C@H]4F)c3c2Cl)CC12CC2 (some centres undefined)
Potency [1]: inactive | Potency [2]: inactive | Potency [3]: inactive | outcome [4]: inactive | Potency [5]: inactive | Potency [6]: inactive | Potency [7]: inactive | Potency [10]: inactive | Potency [11]: inactive | Potency [13]: inactive | Potency [17]: inactive | Potency [18]: inactive

CCOC(=O)C(=O)OCC
Potency [1]: inactive | Potency [2]: inactive | Potency [3]: inactive | outcome [4]: inactive | Potency [5]: inactive | Potency [6]: inactive | Potency [7]: inactive | Potency [8]: inactive | Potency [9]: inactive | Potency [11]: inactive | Potency [12]: inactive | Potency [13]: inactive | Potency [15]: inactive | Potency [16]: inactive | Potency [20]: inactive | Potency [17]: inactive | Potency [18]: inactive

C[C@@]12C(=O)OC(=O)[C@]1(C)C1CCC2O1
Potency [1]: 16.8 µM (active) | Potency [2]: inactive | Potency [3]: inactive | outcome [4]: inactive | Potency [5]: inactive | Potency [6]: inactive | Potency [7]: inactive | Potency [16]: inactive | Potency [20]: inactive | Potency [17]: inactive | Potency [18]: inactive

Cc1cc(Br)ccc1NC(=O)CCl
Potency [1]: 30.6 µM (active) | Potency [2]: 13.7 µM (active) | Potency [3]: inactive | outcome [4]: inactive | Potency [5]: inactive | Potency [6]: inactive | Potency [7]: inactive | Potency [8]: inactive | Potency [10]: inactive | Potency [11]: inactive | Potency [12]: inactive | Potency [13]: inactive | Potency [16]: inactive | Potency [20]: inactive | Potency [17]: inactive | Potency [18]: inactive

S=C1NC=NC2N=CNC12 (centres undefined)
Potency [1]: inactive | Potency [2]: inactive | Potency [3]: inactive | outcome [4]: inactive | Potency [5]: inactive | Potency [6]: inactive | Potency [7]: inactive | Potency [8]: inactive | Potency [10]: inactive | Potency [11]: inactive | Potency [12]: inactive | Potency [13]: inactive | Potency [14]: inactive | Potency [16]: inactive | Potency [17]: inactive | Potency [18]: inactive

Nc1c2c(nc3c1CCC3)CCCC2
Potency [1]: inactive | Potency [2]: inactive | Potency [3]: inactive | outcome [4]: inactive | Potency [5]: inactive | Potency [6]: inactive | Potency [7]: inactive | Potency [19]: inactive | Potency [11]: inactive | Potency [12]: inactive | Potency [13]: inactive | Potency [14]: inactive | Potency [15]: inactive | Potency [16]: inactive | Potency [20]: inactive | Potency [18]: inactive

C[N+]1(C)CCC(=C(c2ccccc2)c2ccccc2)CC1
Potency [1]: inactive | Potency [2]: inactive | Potency [3]: inactive | outcome [4]: inactive | Potency [5]: inactive | Potency [6]: inactive | Potency [7]: inactive | Potency [8]: inactive | Potency [19]: inactive | Potency [11]: inactive | Potency [13]: inactive | Potency [14]: inactive | Potency [15]: inactive | Potency [16]: inactive | Potency [20]: inactive | Potency [17]: inactive | Potency [18]: inactive

CCCCCCC(CO)CCCC (centres undefined)
Potency [1]: inactive | Potency [2]: inactive | Potency [3]: inactive | outcome [4]: inactive | Potency [5]: inactive | Potency [6]: inactive | Potency [7]: inactive | Potency [19]: inactive | Potency [9]: inactive | Potency [10]: inactive | Potency [11]: inactive | Potency [12]: inactive | Potency [13]: inactive | Potency [14]: inactive | Potency [15]: inactive | Potency [16]: inactive | Potency [20]: inactive | Potency [17]: inactive | Potency [18]: inactive

CSc1cnc(C)cn1
Potency [1]: inactive | Potency [2]: inactive | Potency [3]: inactive | outcome [4]: inactive | Potency [5]: inactive | Potency [6]: inactive | Potency [7]: inactive | Potency [8]: inactive | Potency [9]: inactive | Potency [10]: inactive | Potency [11]: inactive | Potency [13]: inactive | Potency [14]: inactive | Potency [15]: inactive | Potency [16]: inactive | Potency [17]: inactive | Potency [18]: inactive
